# Results taken from PubChem BioAssay (EPA / NIEHS).
# Values joined by “and” are separate entries in the source; they are usually repeats but may differ in a detail not shown here. Identical values can stand only once. Inconclusive results are not listed. Active and inactive are the calls of the source. Rule for the calls: active = hit-call score of the fitted dose curve at least 0.9, where 1 is the maximum; inconclusive = response in the unintended direction; inactive = score below 0.9.
# Molecular target: rat CYP2C11, Cyp2c11 (gene 29277) (UniProt P08683)
# Experiment: NVS_ADME_rCYP2C11: NovaScreen (NVS) CYP450-related Enzyme Activity (ADME) Assay for rat CYP2C11 (AID 2283118)
# Procedure, shortened: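 Cell-free recombinant rat enzyme with fluorescent substrate; readout 0.33 h after dosing, loss of signal versus acetonitrile control. Initial duplicate single-point at 10 uM; actives rerun in concentration series.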
# Chain of rat CYP2C11, Cyp2c11 (gene 29277) (P08683 whole entry, looked up): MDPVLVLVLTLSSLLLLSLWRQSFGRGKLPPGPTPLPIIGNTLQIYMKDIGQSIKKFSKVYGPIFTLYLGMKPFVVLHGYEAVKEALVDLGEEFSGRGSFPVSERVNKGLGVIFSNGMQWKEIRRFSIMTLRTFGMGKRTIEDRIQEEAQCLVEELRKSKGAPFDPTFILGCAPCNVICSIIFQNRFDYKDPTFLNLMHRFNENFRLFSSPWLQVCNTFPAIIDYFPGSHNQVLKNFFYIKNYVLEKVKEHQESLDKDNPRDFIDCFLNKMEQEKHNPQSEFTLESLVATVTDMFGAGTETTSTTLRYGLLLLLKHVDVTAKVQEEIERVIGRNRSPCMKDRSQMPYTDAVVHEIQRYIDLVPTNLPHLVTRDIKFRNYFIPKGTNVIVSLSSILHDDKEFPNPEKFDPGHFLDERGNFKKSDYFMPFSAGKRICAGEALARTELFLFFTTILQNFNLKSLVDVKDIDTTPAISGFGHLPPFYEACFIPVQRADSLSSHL
row,SMILES,AC50
1,Fc1ccc(C2(Cn3cncn3)OC2c2ccccc2Cl)cc1 (stereo not drawn),974 nM (active)
2,O=C1C2(Cl)C3(Cl)C4(Cl)C(Cl)(Cl)C5(Cl)C3(Cl)C1(Cl)C5(Cl)C24Cl (stereo not drawn),193 nM (active) and 1.16 µM (active) and 250 nM (active)
3,COP(=S)(OC)Oc1ccc(Sc2ccc(OP(=S)(OC)OC)cc2)cc1,8460 nM (active)
4,CC1(C)CCC(Cc2ccc(Cl)cc2)C1(O)Cn1cncn1 (stereo not drawn),121 nM (active)
5,Clc1ccc(C2(Cn3cncn3)CC(Br)CO2)c(Cl)c1 (stereo not drawn),1590 nM (active)

# Molecular target: rat CYP2C12, Cyp2c12 (gene 25011) (UniProt P11510)
# Experiment: NVS_ADME_rCYP2C12: NovaScreen (NVS) CYP450-related Enzyme Activity (ADME) Assay for rat CYP2C12 (AID 2283119)
# Experimental: (§1) NVS_ADME_rCYP2C12 is a biochemical, single-readout assay that uses extracted gene-proteins in a cell-free assay. Measurements were taken 0.5 hour after chemical dosing in a 96-well plate.NVS_ADME_rCYP2C12 is one of one assay component(s) measured or calculated from the NVS_ADME_rCYP2C12 assay. It is designed to make measurements of enzyme activity, a form of enzyme reporter, as detected with fluorescence intensity signals by Fluorescence technology.Data from the assay component NVS_ADME_rCYP2C12 was analyzed into 1 assay endpoint. This assay endpoint, NVS_ADME_rCYP2C12, was analyzed in the positive analysis fitting direction relative to Acetonitrile as the negative control and baseline of activity. Using a type of enzyme reporter, loss-of-signal activity can be used to understand changes in the enzymatic activity as they relate to the gene Cyp2c12. Furthermore, this assay endpoint can be referred to as a primary readout, because this assay has produced multiple assay endpoints where this one serves a enzymatic activity function. To generalize the intended target to other relatable targets, this assay endpoint is annotated to the cyp intended target family, where the subfamily is xenobiotic metabolism.
# Binding assays used specific radioligands (tritiated, iodinated) with non-radioactive competitive displacement ligands in agonist or antagonist protocols (as indicated) and various reference compounds and inhibitors to titrate specific binding to receptors and transporters. Most enzyme assays (CYPs, kinases, phosphatases, proteases, HDACs) used recombinant protein and specific substrates (fluorescence mostly, some colorimetric and radioactive) and inhibitors, followed by a biochemical separation of substrate and product. All assays for the biochemical HTS were initially run in duplicate at a single concentration (10 uM for CYP450 assays and 25 uM for all others). […] Each assay was run with positive and negative controls, and concurrent controls on every plate. […]
# Chain of rat CYP2C12, Cyp2c12 (gene 25011) (P11510 whole entry, looked up): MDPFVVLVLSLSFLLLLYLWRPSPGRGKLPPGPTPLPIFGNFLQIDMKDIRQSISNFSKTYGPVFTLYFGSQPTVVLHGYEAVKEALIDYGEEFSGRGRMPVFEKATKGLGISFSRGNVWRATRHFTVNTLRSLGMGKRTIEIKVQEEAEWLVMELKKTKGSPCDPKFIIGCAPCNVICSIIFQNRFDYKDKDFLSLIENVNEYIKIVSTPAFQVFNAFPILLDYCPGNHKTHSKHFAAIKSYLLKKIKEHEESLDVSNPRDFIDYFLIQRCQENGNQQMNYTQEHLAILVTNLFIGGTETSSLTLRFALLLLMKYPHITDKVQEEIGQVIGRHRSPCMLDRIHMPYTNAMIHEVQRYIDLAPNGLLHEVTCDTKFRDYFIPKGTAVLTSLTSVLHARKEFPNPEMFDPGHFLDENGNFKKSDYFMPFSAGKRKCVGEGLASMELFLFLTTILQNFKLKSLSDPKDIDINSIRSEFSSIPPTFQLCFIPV
row,SMILES,AC50
1,CCOC(=O)Nc1cccc(OC(=O)Nc2ccccc2)c1,10 µM (active)
2,CC1(C)CCC(Cc2ccc(Cl)cc2)C1(O)Cn1cncn1 (stereo not drawn),5.15 µM (active)
3,Clc1ccc(C2(Cn3cncn3)CC(Br)CO2)c(Cl)c1 (stereo not drawn),11 µM (active)

# System: rat CYP2C6, gene 293989
# Experiment: NVS_ADME_rCYP2C6: NovaScreen (NVS) CYP450-related Enzyme Activity (ADME) Assay for rat CYP2C6 (AID 2283120)
# Experimental: as §1, with “NVS_ADME_rCYP2C6” for “NVS_ADME_rCYP2C12”, “1” for “0.5”, “plate.NVS_ADME_rCYP2C6” for “plate.NVS_ADME_rCYP2C12”, “NVS_ADME_rCYP2C6,” for “NVS_ADME_rCYP2C12,”, “Cyp2c6v1.” for “Cyp2c12.”
# Binding assays used specific radioligands (tritiated, iodinated) with non-radioactive competitive displacement ligands in agonist or antagonist protocols (as indicated) and various reference compounds and inhibitors to titrate specific binding to receptors and transporters. Most enzyme assays (CYPs, kinases, phosphatases, proteases, HDACs) used recombinant protein and specific substrates (fluorescence mostly, some colorimetric and radioactive) and inhibitors, followed by a biochemical separation of substrate and product. All assays for the biochemical HTS were initially run in duplicate at a single concentration (10 uM for CYP450 assays and 25 uM for all others). […]
row,SMILES,AC50
1,O=C1C2(Cl)C3(Cl)C4(Cl)C(Cl)(Cl)C5(Cl)C3(Cl)C1(Cl)C5(Cl)C24Cl (stereo not drawn),7.93 µM (active) and 5.36 µM (active)
2,COP(=S)(OC)Oc1ccc(Sc2ccc(OP(=S)(OC)OC)cc2)cc1,2.96 µM (active)
3,Clc1ccc(C2(Cn3cncn3)CC(Br)CO2)c(Cl)c1 (stereo not drawn),4.68 µM (active)

# Molecular target: rat CYP2C13, Cyp2c13 (gene 171521) (UniProt P20814)
# Experiment: NVS_ADME_rCYP2C13: NovaScreen (NVS) CYP450-related Enzyme Activity (ADME) Assay for rat CYP2C13 (AID 2283121)
# Procedure, shortened: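 Recombinant rat CYP2C13 with fluorogenic substrate, 0.75 h cell-free incubation; primary screen in duplicate at 10 uM, actives followed in concentration series. Fluorescence loss relative to acetonitrile control indicates inhibition.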
# Chain of rat CYP2C13, Cyp2c13 (gene 171521) (P20814 whole entry, looked up): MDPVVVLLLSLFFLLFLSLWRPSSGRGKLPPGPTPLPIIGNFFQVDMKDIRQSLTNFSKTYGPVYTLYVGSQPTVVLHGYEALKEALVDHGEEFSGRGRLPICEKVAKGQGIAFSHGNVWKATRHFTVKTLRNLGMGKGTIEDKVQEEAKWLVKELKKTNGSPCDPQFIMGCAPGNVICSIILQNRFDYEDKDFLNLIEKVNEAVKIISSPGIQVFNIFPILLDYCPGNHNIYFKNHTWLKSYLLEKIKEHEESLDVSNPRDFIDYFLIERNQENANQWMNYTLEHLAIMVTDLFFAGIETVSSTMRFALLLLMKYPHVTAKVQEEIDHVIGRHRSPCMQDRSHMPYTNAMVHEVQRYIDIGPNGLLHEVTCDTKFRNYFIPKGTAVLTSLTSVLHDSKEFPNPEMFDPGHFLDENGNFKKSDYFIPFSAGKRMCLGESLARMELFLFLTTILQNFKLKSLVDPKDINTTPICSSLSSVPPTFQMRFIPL
row,SMILES,AC50
1,Fc1ccc(C2(Cn3cncn3)OC2c2ccccc2Cl)cc1 (stereo not drawn),0.377 µM (active)
2,CCOC(=O)Nc1cccc(OC(=O)Nc2ccccc2)c1,10.4 µM (active)
3,CC1(C)CCC(Cc2ccc(Cl)cc2)C1(O)Cn1cncn1 (stereo not drawn),1.17 µM (active)
4,Clc1ccc(C2(Cn3cncn3)CC(Br)CO2)c(Cl)c1 (stereo not drawn),1.87 µM (active)

# System: rat CYP3A1, gene 25642
# Experiment: NVS_ADME_rCYP3A1: NovaScreen (NVS) CYP450-related Enzyme Activity (ADME) Assay for rat CYP3A1 (AID 2283126)
# Procedure, shortened: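 Cell-free recombinant CYP assay with fluorescent substrate, read 0.5 h after dosing. Screened at 10 uM in duplicate, hits at up to 20 uM in concentration-response; loss of signal versus acetonitrile baseline.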
row,SMILES,AC50
1,O=C1C2(Cl)C3(Cl)C4(Cl)C(Cl)(Cl)C5(Cl)C3(Cl)C1(Cl)C5(Cl)C24Cl (stereo not drawn),6.55 µM (active) and 3.69 µM (active)
2,COP(=S)(OC)Oc1ccc(Sc2ccc(OP(=S)(OC)OC)cc2)cc1,9.92 µM (active)
3,Clc1ccc(C2(Cn3cncn3)CC(Br)CO2)c(Cl)c1 (stereo not drawn),0.721 µM (active)

# Molecular target: human Acetylcholinesterase (AChE), ACHE (gene 43) (UniProt P22303)
# Experiment: NVS_ENZ_hAChE: NovaScreen (NVS) Enzymatic Assay for human Acetylcholinesterase (AChE) (AID 2283129)
# Procedure, shortened: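 Cell-free colorimetric enzyme-activity assay; compounds read 0.33 hour after dosing, loss of signal vs DMSO baseline. Primary screen in duplicate at 25 uM single concentration, with active compounds retested in concentration series.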
# Chain of human Acetylcholinesterase (AChE), ACHE (gene 43) (P22303 whole entry, looked up): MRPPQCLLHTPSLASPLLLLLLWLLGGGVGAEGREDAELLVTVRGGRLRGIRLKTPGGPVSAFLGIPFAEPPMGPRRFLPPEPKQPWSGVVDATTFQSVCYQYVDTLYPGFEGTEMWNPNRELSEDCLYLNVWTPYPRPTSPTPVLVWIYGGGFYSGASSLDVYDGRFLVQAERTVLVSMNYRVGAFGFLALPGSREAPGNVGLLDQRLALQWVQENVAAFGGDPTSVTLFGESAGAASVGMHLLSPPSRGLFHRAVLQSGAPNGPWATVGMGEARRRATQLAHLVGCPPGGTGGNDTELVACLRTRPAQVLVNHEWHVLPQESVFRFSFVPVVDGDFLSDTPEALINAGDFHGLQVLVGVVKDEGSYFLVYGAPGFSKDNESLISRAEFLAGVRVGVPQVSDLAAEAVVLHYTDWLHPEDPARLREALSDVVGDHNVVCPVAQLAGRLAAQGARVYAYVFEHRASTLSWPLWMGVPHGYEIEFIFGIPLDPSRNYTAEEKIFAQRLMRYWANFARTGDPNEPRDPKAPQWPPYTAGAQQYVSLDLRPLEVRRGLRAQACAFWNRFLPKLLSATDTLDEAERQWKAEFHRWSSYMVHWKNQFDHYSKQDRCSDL
SMILES,AC50,outcome
COc1cc(-c2ccc(N)c(OC)c2)ccc1N,13.8 µM (active),
CC(C)(C)c1cc(O)ccc1O,,inactive
CCN1CCC2(CC1)COc1cc3c(cc12)N(C(=O)c1ccc(-c2ccc(-c4nnc(C)o4)cc2C)cc1)CC3,4.69 µM (active),
CC(=O)[O][Hg][c]1ccccc1,40 µM (active),
Oc1cccc2cccnc12,,inactive
